These results are taken from PubChem BioAssay AID652067 (The Scripps Research Institute Molecular Screening Center, 2013).

Among all 370,000 compounds or so, about 5,400 (1.5%) were called active.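 How the source made its calls: active means activation above the mean of all tested compounds plus 3 SD (cut at about 5.5% in these data); inactive means the rest.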 The list comes from a sample in which actives are over-represented; it also holds similar structures and randomly drawn compounds.

This experiment deals with DAF-12 nuclear receptor (Haemonchus contortus). In words: hcDAF-12 driven luciferase reporter activation – cell-based, luminescence, HEK293, lit1-tk-luc reporter, primary screen (AID 652067).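 Further: 100% = response to 3 µM Δ7-dafachronic acid high control.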 Particulars: HEK293 hcDAF-12 lit1-tk-luc reporter, at 6.8 µM, stronger effect = higher value, 0% DMSO, 100% Δ7-dafachronic acid.
`CCOC(=O)CNC(=O)CSc1ncccc1-c1nc2ccccc2[nH]1`: the activation is 1.6% (inactive).

`CCc1ccc2oc(-c3ccc(N)cc3)nc2c1`: the activation was 11.8% (active). With `COc1ccccc1Cc1c(-c2ccc(Cl)cc2)nc2c3ccccc3ccn12` the figure was 2.15% (inactive); with `COC(=O)[C@]1(C#N)CC(=O)N(CC2CCCCC2)[C@@H]1c1ccccc1`, 0.64% (inactive); with `CCCC[C@H](C(=O)N(CC)c1ccccc1)[C@@H](O)c1ccc2ccccc2c1`, -1.18% (inactive). Under `COC(=O)[C@]12C[C@H](CC(=O)NCc3ccccc3)C(=O)N(CCc3ccc(OC)c(OC)c3)C1=C[C@H](C(C)(C)C)O[C@@H]2C` stands -2.1% (inactive); under `Cc1cc(OCc2cc(C(=O)NCc3cc(C(C)C)no3)no2)cc(C)c1Cl`, 8.95% (active); under `COc1ccc(/C(O)=C2/C(=O)C(=O)N(c3nc(C)c(C)s3)C2c2ccco2)cc1` (configuration not stated), 1.96% (inactive). With `COC(=O)[C@]12C[C@H](CC(=O)NCCCCc3ccccc3)C(=O)N(Cc3ccc4c(c3)OCO4)C1=C[C@H](C(C)(C)C)O[C@@H]2C` the figure was 2.01% (inactive); with `Brc1ccccc1C1N=C(c2ccccc2)NO1` (configuration not stated), 11% (active); with `COc1ccc(-c2cc(C(=O)NC(C(=O)O)C(C)C)c(C)o2)cc1OC` (configuration not stated), 1.96% (inactive).

As for `COc1cc(OC)cc(-c2cc3ccc(F)cc3cn2)c1`, the activation is 3.13% (inactive). With `Nc1[nH]c(/C=C2/CCCCC2n2[nH]c(=O)n(-c3ccccc3)c2=O)c(Cc2ccccc2)[n+]1Cc1ccccc1` (configuration not stated) the figure was -2.89% (inactive); with `CSc1ncccc1C(=O)OCC(=O)N1CCOCC1`, -1.11% (inactive); with `COc1ccc(-c2csc(Cc3nc(O)cs3)n2)cc1`, 10.9% (active). Consider `Cn1c(CNc2nc(-c3ccccc3)cs2)nnc1SCC(=O)c1ccccc1`, for which the activation is -0.8% (inactive). Under `NS(=O)(=O)c1cc(C(=O)NCCOc2ccccc2)c(Cl)cc1Cl` stands -2.95% (inactive); under `O=C(OCC(=O)c1c[nH]c2ccccc12)c1cccc(O)c1`, 8.68% (active). On to `O=C(CSc1nc2ccccc2n1Cc1ccccc1)NNC(=S)Nc1ccccc1`, for which the activation is -1.89% (inactive). Turning to `CC(=O)O[C@@]1(C(C)=O)CCC2[C@H]3C=C(C)C4=CC(=O)CC[C@@]4(C)C3CC[C@]21C` (some centres not stated), the activation was -1.02% (inactive).

With `O=C(OCC(=O)N1CCOCC1)c1ccc2ccccc2c1`, the activation is 0.31% (inactive). With `O=C(NCCOc1ccccc1)c1ccccc1F` the figure was 6.22% (active). As for `O=C(CSc1nnc(-c2ccccn2)n1-c1ccc(Cl)cc1)Nc1ccccc1-c1ccccc1`, the activation is -4.12% (inactive).

`CC(=O)N1CCN(c2ccccc2NC(=S)NC(=O)c2cc3ccccc3o2)CC1`: the activation was 7.26% (active). Under `CCOc1ccc(OCc2ccc(C(=O)Nc3cccc(C)n3)o2)cc1` stands -1.6% (inactive); under `c1csc(-c2nnc(SCc3nc4ccccc4[nH]3)o2)c1`, 0.87% (inactive). Under `COc1ccc(N2CCN(C(=O)CNC(=O)c3ccc(C(C)(C)C)cc3)CC2)cc1` stands -2.42% (inactive); under `O=C(O)c1[nH]c2ccccc2c1C(c1cccc(O)c1)c1c(C(=O)O)[nH]c2ccccc12`, 6.89% (active); under `Cc1cccc(N2CCN(Cc3c(C)n(C)n(-c4ccccc4)c3=O)CC2)c1C`, -2.12% (inactive).

`Fc1ccc(-c2ccc(CNCc3ccccn3)o2)cc1Cl`: the activation was 0.05% (inactive). With `CCCOc1ccc(C(=O)NCCc2ccccc2)cc1` the figure was 7.01% (active). Under `COc1cccc(C(O)Cc2nc3ccccc3n2C)c1OC` (configuration not stated) stands -0.39% (inactive); under `COCC(C)NC(=O)c1ccc(Cl)c(Cl)c1` (configuration not stated), -2.09% (inactive); under `COc1cccc(NC(=O)N(C)C[C@@H]2OCc3cn(nn3)CCCC(=O)N([C@@H](C)CO)C[C@H]2C)c1`, 1.21% (inactive). Under `CC(=O)Nc1ccc(S(=O)(=O)NC2Cc3ccccc3C2)cc1` stands -1.07% (inactive); under `CC(C)(C)c1ccc(S(=O)(=O)NCC2CCN(C(=O)C(=O)c3cc4ccccc4o3)CC2)cc1`, -1.1% (inactive). For `O=C(Cn1c(-c2ccc(Cl)cc2)noc1=O)N1CCN(c2ccccc2F)CC1`, the activation was -0.55% (inactive). Under `CC(C)CNc1cccc2c1S(=O)(=O)N[C@H](CC(C)C)CO2` stands -1.3% (inactive); under `CCn1c(SCC(C)=O)nc2sc3c(c2c1=O)CCCC3`, -0.57% (inactive); under `COC(=O)C[C@@H]1CC[C@@H]2[C@@H](COc3ccc(NC(=O)Nc4ccc(F)c(F)c4)cc3C(=O)N2C)O1`, -4.16% (inactive). `CC(C)[C@H]1COCCS(=O)(=O)N1Cc1ccccc1-c1cccc2c1sc1ccccc12`: the activation is 1.38% (inactive). Under `O=C(O)CC(CC(=O)N1CCOCC1)c1ccccc1` (configuration not stated) stands -2.07% (inactive).

For `Cc1cccc(NC(=O)c2cccc(C(=O)Nc3cccc(C)c3C)n2)c1C`, the activation is 0.52% (inactive). Regarding `Cc1ccc(N2C(=O)C(NC(=O)c3c(F)cccc3F)(C(F)(F)F)C3=C2CC(C)(C)CC3=O)cc1` (configuration not stated), the activation is -1.79% (inactive). Regarding `COCCN1CCn2c(nc3cc(NS(C)(=O)=O)ccc32)C1`, the activation is 0.72% (inactive). Under `Cc1ccccc1Nc1nc(N)nc(COC(=O)CCC(=O)c2ccc(F)cc2)n1` stands -0.96% (inactive). For the compound `COc1ccc(-c2cc(C(=O)NC(Cc3c[nH]c4ccccc34)C(=O)O)c(C)o2)cc1OC` (configuration not stated), the activation is 6.3% (active). Under `COC(=O)C[C@@H]1CC[C@@H]2[C@H](COc3ccc(NC(=O)c4cccc(F)c4)cc3C(=O)N2C)O1` stands -2.02% (inactive); under `Clc1cccc2c1C1CC2CCN1Cc1ccccc1` (configuration not stated), -1.68% (inactive). With `CC(C)(C)c1ccc(CSc2nnc(-c3cccs3)o2)cc1` the figure was 1.61% (inactive).

Consider `CC(C)CNc1cccc2c1S(=O)(=O)N(Cc1cn(Cc3ccccc3C(F)(F)F)nn1)Cc1ccccc1O2`, for which the activation is -1.42% (inactive). With `COc1cccc(NC(=O)COC(=O)c2ccc3ccccc3n2)c1` the figure was 4.16% (inactive); with `Cc1ccc(C(=O)O/N=C(\N)c2ccccn2)cc1Cl`, 8.22% (active).

Regarding `CCn1c(=O)n2n(c1=O)[C@@]1(C=C3CCCC[C@H]32)N=C(NC(=O)c2ccccc2)N(Cc2ccccc2)[C@H]1Cc1ccccc1`, the activation was -1.71% (inactive). Regarding `COc1ccc(CNC(=O)c2ccc3oc(C(C)C)nc3c2)cc1`, the activation is 6.74% (active).

For the compound `CC(=O)c1ccc(NC(=O)c2sc3nc4n(c(=O)c3c2C)CCCCC4)cc1`, the activation is 3.47% (inactive). With `Cc1cc(C)nc(Nc2n[nH]c(-c3ccccc3N)n2)n1` the figure was 8.9% (active). With `CCCCCN1CCCCC(NC(=O)C(C)CCC)C1=O` (configuration not stated) the figure was 0.16% (inactive); with `Cc1sc2nc(SCC(=O)c3ccc(O)c(O)c3)n(Cc3ccco3)c(=O)c2c1C`, -0.45% (inactive); with `Cc1ccc(SCCC(=O)NC(C(C)C)C(C)C)cc1`, -0.97% (inactive). `C/C(=N/NC(=S)Nc1ccccc1)c1ccc2c(c1)OCO2`: the activation is 8.71% (active). For `CC1CCCN(c2cccc3c2S(=O)(=O)N(Cc2ccc(F)cc2)[C@@H](C)[C@H](c2ccccc2)O3)C1` (some centres not stated), the activation was -1.13% (inactive).

Consider `Cc1ccc(NC(=O)CN2CCc3ccccc3C2)cc1C`, for which the activation is -0.52% (inactive). Consider `O=C(/C=C/c1cccs1)NCc1cccnc1`, for which the activation was -0.87% (inactive). With `O=C(NCc1ccco1)C1CCCN1S(=O)(=O)c1ccccc1C(F)(F)F` (configuration not stated) the figure was -2.37% (inactive); with `COCc1cc(N2CCN(C(=O)OC(C)(C)C)C[C@@H]2C)ccc1N1CCN(Cc2ccccc2)[C@H](C)C1`, -1.75% (inactive). Under `CCC(CO)Nc1cccc2c1S(=O)(=O)N(Cc1cn(Cc3ccccc3C(F)(F)F)nn1)Cc1ccccc1O2` (configuration not stated) stands -0.6% (inactive); under `O=C(NC1CCCC1)C1CSCCS(=O)(=O)N1Cc1ccccc1` (configuration not stated), -0.49% (inactive); under `Cc1ccc(C(=O)Nc2ccc3c(c2)OCCO3)cc1S(=O)(=O)N1CCOCC1`, 0.29% (inactive). As to `COc1ccccc1NC(=O)c1c(Br)cnn1C`, the activation was -1.66% (inactive). Under `COc1cc2cc(CN(CCN3CCCC3)C(=O)Nc3ccccc3Cl)c(=O)[nH]c2cc1OC` stands -0.2% (inactive); under `O=C(NCCc1c[nH]c2ccccc12)OCc1cn(-c2c(F)cccc2F)nn1`, 3% (inactive); under `COC(=O)c1cc2c(c3c4cc(F)ccc4n(S(=O)(=O)c4ccccc4)c13)C(=O)N(Cc1ccccc1OC)C2`, 0.96% (inactive).

`COC(=O)c1cccc(Cn2ccc3ccc(-c4ccc5ccn(C(=O)c6ccccc6C)c5c4)cc32)c1`: the activation was -0.36% (inactive).

As for `O=S(=O)(c1ccccc1)N1CCC(c2nc3ccccc3o2)CC1`, the activation is 2.42% (inactive).

In the case of `O=C(CCn1ccc([N+](=O)[O-])n1)Nc1nccs1`, the activation was -1.81% (inactive). Under `O=c1[nH]c(CCl)nc2cc(-c3ccc(Cl)cc3)sc12` stands 7.46% (active).

As to `CC(=O)N1CCCN(C2=Nc3ccccc3Sc3ccccc32)CC1`, the activation is -0.4% (inactive). Under `Cn1cnc(C(F)(F)F)c1-c1ccc([N+](=O)[O-])cc1` stands -1.54% (inactive); under `O=C(Nc1ccn(Cc2ccccc2)n1)c1cccc(F)c1`, 8.2% (active); under `O=C(NC1=CC(=O)c2ccccc2C1=O)c1ccccc1`, -0.21% (inactive). With `CCC(=O)Nc1ccc2c(c1)C(=O)N(C)[C@@H]1CC[C@@H](CC(=O)NCCc3ccccc3)O[C@H]1CO2`, the activation is 0.81% (inactive). Turning to `COC(=O)[C@]12C[C@H](CC(=O)N3CCN(C(=O)C4CC4)CC3)C(=O)N(Cc3ccc4c(c3)OCO4)C1=C[C@H](C(C)(C)C)O[C@@H]2C`, the activation was -0.45% (inactive). With `O=C(Nc1cccc(Cl)c1)OC1CC2CC1[C@H]1CCCCN1[C@H]2Cc1ccccc1` (some centres not stated) the figure was -1.09% (inactive). For the compound `CCOc1ccc2[nH]c(=S)sc2c1`, the activation was -0.28% (inactive).

On to `Nc1ccccc1/C=N\N=C/c1ccccc1N`, for which the activation is 8.99% (active). Take `O=C(O)CSCc1nc2ccccc2s1`: the activation was 5.6% (active). With `CCN(CC)CCn1c2c(c(SCC(=O)Nc3nc4ccccc4s3)nc1=O)CCCC2` the figure was 1.05% (inactive); with `COc1ccc(S(=O)(=O)Nc2ccc3c(c2)C(=O)N([C@H](C)CO)C[C@H](C)[C@@H](CN(C)C)OCCCC[C@H](C)O3)cc1`, -1.41% (inactive); with `Cc1cc(NC(=O)Nc2ccccc2[N+](=O)[O-])no1`, -0.4% (inactive). On to `Cc1ccc(NC(=O)c2ccc(Cl)nc2)cc1S(=O)(=O)N1CCOCC1`, for which the activation was -0.39% (inactive).

As for `Cc1nc(CNc2ncnc3ccc(-c4ccc5c(c4)OCO5)cc23)cs1`, the activation is -1.68% (inactive).
